The source made the active and inactive calls.
Assay: splicing luciferase reporter signal modulators, primary screen, spliceosome inhibition project, cell-based, HEK293, splice +/- reporter (AID 1101);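 note: HEK293 cells carrying a splicing-competent luciferase reporter gene; test concentration not given here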
Conditions: luminescence, 24 h, higher = more signal, called active from +8 up or from −8 down

z-score, inactive:
CCOC(=O)C[C@H]1[C@H](OC(=O)c2ccc(-c3ccccc3)cc2)[C@@H](NC(=O)Cc2ccc(OC)cc2)c2cc(OCCCO)ccc2N1C(=O)c1ccc2ccccc2n1 -1.05
C=CC[C@@]1(C(=O)NCC(O)CO)N=C(c2ccc(OCCCO)cc2)O[C@@H]1c1ccccc1N=[N+]=[N-] (stereo not given in full) -1.25
CCCCC=C[C@@H](NC(=O)c1ccco1)c1ccccc1 0.808
CC(C)(C)OC(=O)CC[C@@]1(C(=O)NCCN2CCOCC2)N=C(c2ccc(OCCCO)cc2)O[C@@H]1c1ccccc1 -1.16
CC(C)(C)N1CC=CC23O[C@@H]4C=CCOC(=O)[C@@H]4[C@H]2C(=O)N(CCCCCO)[C@@H]3C1=O (stereo not given in full) -0.018
COc1ccc(C(O)C2C=CC3C(=O)N(c4ccccc4)C(=O)C3N2Nc2ccc([N+](=O)[O-])cc2)cc1OCc1ccccc1 (stereo not given) 0.465
CN(C)C(=O)[C@]1(CCC(=O)OC(C)(C)C)N=C(c2ccc(OCCCO)cc2)O[C@@H]1c1ccccc1N=[N+]=[N-] -0.194
O=C1OCC=C[C@H]2OC34C=CCN(c5ccc6ccccc6c5)C(=O)[C@H]3N(CCCO)C(=O)[C@@H]4[C@@H]12 (stereo not given in full) -1.72
COC(=O)c1c(CC[C@@H](CO)NC(=O)N[C@@H](Cc2ccccc2)Cn2cc(C3(O)CCCCC3)nn2)oc(C(C)=O)c1C(=O)OC -2.62
C=CCOC(=O)[C@H]1[C@@H]2C(=O)O[C@@H](c3ccccc3)[C@@H](c3ccccc3)N2[C@@H](c2ccc(OCCOC(=O)[C@@H]3C[C@@H]4C(=O)NCC(=O)N4[C@@H]3c3ccc(O)cc3)cc2)[C@]12C(=O)Nc1ccccc12 -1.15
